Screening data (PubChem BioAssay)
Pf growth 48h = inhibits P. falciparum growth in the first generation, 48 h; P. falciparum luciferase growth in erythrocytes, 48 h; Potency, µM (top dose mostly 28.7 µM), inactives show at the top dose activity change, negative = inhibition, usual class: inhibitors; 310,000 compounds, 5.9% hits; AID 504832; note: potency is the fitted concentration of half-maximal effect; % is set by controls: 0 for no effect and ±100 for the full control effect
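Firefly luciferase activity from engineered P. falciparum reports growth; inhibitors lower the luminescent signal. Cultures contained 2% hematocrit erythrocytes at 0.1% final parasitemia.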
Shiga toxin inh = inhibitors of Shiga toxin in Vero cells; Vero cells, Shiga toxin protein synthesis inhibition reporter; inhibition, % at 38.7 µM; 290,000 compounds, 9.2% hits; AID 2315; in the data active = inhibition mostly above about 28%, no sharp cut-off; inactive = mostly below about 43%; note: 0% is about no effect
HCV inh = blocks hepatitis C virus. Huh7.5.1 HCVcc-Cre infection, luciferase reporter, 44 h. Potency, µM (highest dose often 41.8 µM), for the others: at the highest dose activity change, negative = inhibition, hits mostly inhibitors. 340,000 compounds, 3.4% hits; note: potency is the fitted concentration of half-maximal effect; % is set by controls: 0 for no effect and ±100 for the full control effect
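HCVcc-Cre virus at an moi near 0.5 was added right after compound to cells cultured 4 h from seeding (1,000 cells/well). Luciferase activity was determined 44 h later, 15 min after substrate addition at RT.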
Cycloheximide cs = counter-screen hit for Shiga toxin inhibitors, cycloheximide. AID 2314. 300,000 compounds, 12% hits. max response, %. cell reporter, cycloheximide protein synthesis inhibition counterscreen; in the data active = max response mostly above about 13%, no sharp cut-off; inactive = mostly below about 14%; note: read at 38.3 µM for the half of the compounds with a filed dose; 0% is about no effect
Pf growth 96h = P. falciparum growth inhibition at 96 hour, primary screen for plastid delayed-death inhibitors. Potency, µM (titrated, usually from 28.7 µM), inactives show at the top dose activity change, negative = inhibition, hits mostly inhibitors. 320,000 compounds, 6.9% hits. P. falciparum luciferase reporter growth, 96 h. AID 504834; note: potency is the fitted concentration of half-maximal effect; % is set by controls: 0 for no effect and ±100 for the full control effect
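96 h incubation, 37 C, 5% CO2, of luciferase-reporter P. falciparum-infected RBCs (2% hematocrit, 0.05% parasitemia final) with test compounds; endpoint luminescence.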
AMA1 RON2 block = inhibitors of Plasmodium falciparum AMA1-RON2 interaction; AlphaScreen AMA1-biotinylated RON2 peptide binding; Potency, µM (doses to about 58.2 µM), for the others: at the highest dose activity change, negative = inhibition, usual class: inhibitors; AID 720542; 360,000 compounds, 0.2% hits;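 note: potency is the fitted concentration of half-maximal effect; 0% = vehicle wells and -100% = peptide control; nearly all actives have a fitted effect of over 45% in size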
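AMA1 (3D7) with his tag at 25 nM final met compounds first, then biotinylated RON2 peptide at 25 nM; detection used donor plus acceptor beads, 10 µg/mL apiece, read by AlphaScreen after 30 min at room temperature.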
Numbers without * were called inactive; ? = inconclusive; nt = no result shown; + = active, no number; [ ] = dose if it differs, or a comment. Only some compounds are listed: those with a hit (about 21% of all), similar ones and a draw of the others. Unless noted, calls come from the whole dose curve; as a rule, active = well fitted curve in the direction sought with a large enough effect; inconclusive = small, poorly fitted or top-dose-only effect, or another doubt; inactive = no such curve, though single readings can be large; an effect the other way counts as inactive or inconclusive.

SMILES | Pf growth 48h | Shiga toxin inh | HCV inh | Cycloheximide cs | Pf growth 96h | AMA1 RON2 block
CN1CCN(S(=O)(=O)c2cccc(C(=O)Nc3sc4c(c3C(N)=O)CCCC4)c2)CC1 | -16% | -11 | -27% | 1 | nt | 13%
Cc1ccc(C2(SCC(N)C(=O)O)c3ccccc3-c3ccccc32)cc1 (configuration not stated) | nt | nt | 0% | nt | nt | 58%
Cc1cccc(C(=O)NC(=O)Nc2c(C)cc(C)nc2C)c1 | 311% | 58* | ? | 21* | ? | -13%
CC(=O)N1CC(=O)N(c2ccccc2)C1=O | 2% | -5 | 13% | -3 | 17% | 3%
O=C(CN1C(=O)CC(c2ccco2)Sc2ccccc21)NC1CCCCC1 (configuration not stated) | ? | 3 | -15% | -3 | ? | -8%
Cc1ccc2cc(C)c3nnc(SCC(=O)Nc4nc5c(s4)CCCC5)n3c2c1C | -7% | 20 | -7% | 12* | 12µM* | -13%
O=C(Nc1ccc(Cl)cc1-c1nc2ccccc2s1)c1ccco1 | 37% | 79* | ? | 13 | ? | 21%
O=S(=O)(c1ccc(-c2csc(=Nc3ccccc3)n2CCCN2CCOCC2)cc1)N1CCOCC1 | ? | -16 | -29% | -3 | -18% | -24%
CSCCC(NC(=O)c1ccco1)C(=O)NCC(C)(C)N1CCOCC1 (configuration not stated) | 1% | nt | ? | nt | 4% | 0%
Oc1c(C(Nc2cccc(C(F)(F)F)c2)c2ccncc2)ccc2cccnc12 (configuration not stated) | 1.9µM* | -12 | 6.3µM* | -3 | ? | -24%
COc1ccccc1N1C(=O)S/C(=C\c2cc(C)n(C)c2C)C1=O | 79% | 56* | ? | 29* | 38% | -5%
Cc1ccc(S(=O)(=O)N2CCC3(CC2)OCCO3)cc1 | 28% | -4 | 10% | 15 | ? | 0%
Fc1cccc(CSc2nc3ncccc3[nH]2)c1 | ? | 94* | -19% | 51* | 12µM* | -4%
Cc1cccc(NC(=O)c2cccc(N3C(=O)CCC3=O)c2)c1 | 52% | -3 | 7% | 7 | -10% | -1%
CN(C(=O)C=Cc1ccccc1)c1ccccc1 | nt | nt | -14% | nt | nt | -6%
Brc1cccc(CSc2nnc(-c3ccncc3)o2)c1 | -22% | -6 | ? | -5 | 29% | -10%
O=C(Nc1c(C(=O)Nc2ccc3c(c2)OCCO3)cnn1-c1ccccc1Cl)c1ccco1 | 42% | 149* | -2% | 77* | nt | -11%
OC(CNc1ncnc2sccc12)c1ccccc1 (configuration not stated) | 146% | 84* | 3.2µM* | 25* | 210% | 6%
CNC(=S)Nc1ccc(N2CCCC2)c(S(=O)(=O)Nc2ccc(OC)cc2)c1 | nt | nt | -9% | nt | nt | 7%
COc1ccc(NC(=O)[C@@H](NC(=O)c2ccccc2F)C(C)C)cc1S(=O)(=O)N1CCOCC1 | ? | 2 | 27% | -4 | ? | -10%
CCC1Oc2ccc(C)cc2N(CC(=O)N2CCOCC2)C1=O (configuration not stated) | 2% | 18 | 15% | -5 | ? | -5%
COc1cccc(OCCSc2nnc3sc4ccccc4n23)c1 | 11% | 21* | -3% | 40* | 7% | 0%
O=C(NNC(=S)NC(=O)c1ccc(F)cc1)c1ccncc1 | nt | nt | 10% | nt | nt | 33%
CCc1ccc2nc(N=C(N)N)nc(C)c2c1 | ? | -13 | 5µM* | -2 | 33% | 6%
CCOC(=O)CCSc1nc(N2CCOCC2)c2c(c1C#N)CC(C)(C)OC2 | 4.7µM* | 10 | 0% | 1 | 36% | -5%
SMILES | Pf growth 48h | Shiga toxin inh | HCV inh | Cycloheximide cs | Pf growth 96h | AMA1 RON2 block
CC(C)NC(=O)C1CCN(C(=O)c2ccc(-c3ccccc3)cc2)CC1 | -17% | -5 | 10% | -1 | 30% | 11%
CCOC(=O)c1[nH]c2ccccc2c1NC(=O)c1ccc(S(=O)(=O)N2CCOCC2)cc1 | ? | 2 | 4%[8.37 µM] | -3 | 15µM* | -2%
N#Cc1c(NC(=S)NC(=O)c2ccccc2)sc2c1CCCC2 | 35% | 35* | 10% | 34* | ? | 46%
O=c1c2cc(NC(=S)NCc3ccccn3)ccc2nc2n1CCCCC2 | -24% | -5 | 2% | 7 | 13% | 48%
O=C(NC(=S)Nc1ccc2c(c1)C(=O)c1ccccc1C2=O)c1ccc(F)cc1 | 173% | 103* | 5% | 72* | 205% | nt
O=C(O)CSc1ncnc2nc[nH]c12 | nt | -17 | 16% | -7 | -19% | -6%
O=C(Nc1ccc(OCc2ccccc2)cc1)c1cccs1 | 76% | nt | -7% | 44* | 137% | 6%
CCOc1ccc2[nH]c(C)cc(=O)c2c1 | -17% | 6 | 16% | 5 | 0% | 18%
CC1(C(=O)N2CCCCC2)CCN1C(=O)Cc1ccc(-c2ccccc2)cc1 (configuration not stated) | nt | nt | nt | nt | nt | 1%
COc1ccccc1-c1nnc(NC(=O)c2ccc3c(c2)OCO3)s1 | 37% | 12 | 18% | -3 | 31% | -7%
CC(C)c1ccc(NC(=S)NNC(=O)c2cccs2)cc1 | 20% | 72* | 12% | 42* | -11%[1.15 µM] | 87%
COc1ccc(CC(C)N2CCN(c3cccc(C(F)(F)F)c3)CC2)cc1OC (configuration not stated) | nt | -9 | 11µM* | -4 | ? | -16%
CC(Oc1ccc(C(=O)NCCc2ccccc2)cc1)C(=O)O (configuration not stated) | 39% | -9 | 14% | 9 | nt | 1%
CCCCNC(=S)NNC(=O)c1csc(CC)c1 | 156% | 34* | -22% | 9 | 163% | 100%
Cc1cccc(OCCCN2CCOCC2)c1 | 3% | 2 | 16% | 9 | 179% | -4%
CCCCC1=CC2=CC(=O)C(C)(OC(=O)CC)C(=O)C2=CN1c1ccccc1 (configuration not stated) | 10µM* | 1 | -1% | -2 | 13µM* | -3%
CN(C)CC(=O)Nc1nc(-c2ccccc2)cs1 | nt | 16 | -7% | 12 | 89% | 57%
COC(=O)Cc1csc(Nc2ccccc2Cl)n1 | 40% | 52* | -1% | 36* | ? | -2%
